# Test results published in PubChem BioAssay AID1159580 (chemical genetic matrix, 2015).
# The whole screen tested about 5,500 compounds, of which about 2,000 (36%) were called active. Another 18% or so got no clear call; they are omitted. The list shows a part of the results. A number with no mark means an inactive call. Cut-off read from the data, not from the text of the source: active = normalized growth mostly below about 0.91 (no sharp cut-off); inconclusive = no clear call, values can overlap the other calls; inactive = mostly above about 0.92.
# Assay: chemical genetic growth profiling, strain panel (AID 1159580);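 note: tested at 20 µM; growth read once vehicle control cultures reached saturation at 30 °C; 1 = growth at the plate median or of vehicle wells; lower values mean less growth of the strain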
# Conditions: S. cerevisiae deletion strains, growth OD
compound,measurement,setting,value
CC12CCCCC1(Br)[N+](=O)N2[O-] (stereo unspecified),normalized growth,"locus YAL021C, strain ccr4, active compounds read low",0.951
same,normalized growth,"locus YAL026C, strain drs2, active compounds read low",0.899 (active)
same,normalized growth,"locus YAL030W, strain snc1, active compounds read low",0.997
same,normalized growth,"locus YBL061C, strain skt5, active compounds read low",0.978
same,normalized growth,"locus YBR009C, strain hhf1, active compounds read low",0.939
same,normalized growth,"locus YBR023C, strain chs3, active compounds read low",0.976
same,normalized growth,"locus YBR171W, strain sec66, active compounds read low",0.964
same,normalized growth,"locus YBR231C, strain swc5, active compounds read low",0.992
same,normalized growth,"locus YBR279W, strain paf1, active compounds read low",0.972
same,normalized growth,"locus YCL011C, strain gbp2, active compounds read low",0.943
same,normalized growth,"locus YCL016C, strain dcc1, active compounds read low",0.951
same,normalized growth,"locus YCL069W, strain vba3, active compounds read low",0.986
same,normalized growth,"locus YCR088W, strain abp1, active compounds read low",0.983
same,normalized growth,"locus YDL005C, strain med2, active compounds read low",0.969
same,normalized growth,"locus YDL040C, strain nat1, active compounds read low",0.991
same,normalized growth,"locus YDR001C, strain nth1, active compounds read low",1.01
same,normalized growth,"locus YDR069C, strain doa4, active compounds read low",0.91
same,normalized growth,"locus YDR137W, strain rgp1, active compounds read low",0.857
same,normalized growth,"locus YDR159W, strain sac3, active compounds read low",0.995
same,normalized growth,"locus YDR195W, strain ref2",1.01
same,normalized growth,"locus YDR297W, strain sur2, active compounds read low",1
same,normalized growth,"locus YDR334W, strain swr1, active compounds read low",0.984
same,normalized growth,"locus YDR335W, strain msn5, active compounds read low",0.974
same,normalized growth,"locus YDR392W, strain spt3, active compounds read low",0.948
same,normalized growth,"locus YEL003W, strain gim4, active compounds read low",0.994
same,normalized growth,"locus YEL037C, strain rad23, active compounds read low",0.998
same,normalized growth,"locus YEL061C, strain CIN8 (second series), active compounds read low",0.993
same,normalized growth,"locus YER015W, strain faa2, active compounds read low",0.993
same,normalized growth,"locus YER016W, strain bim1, active compounds read low",0.999
same,normalized growth,"locus YER111C, strain swi4, active compounds read low",0.967
same,normalized growth,"locus YER155C, strain BEM2 (second series), active compounds read low",0.853 (active)
same,normalized growth,"locus YFR010W, strain ubp6, active compounds read low",0.922
same,normalized growth,"locus YGL167C, strain pmr1, active compounds read low",0.993
same,normalized growth,"locus YGL173C, strain kem1, active compounds read low",0.953
same,normalized growth,"locus YGL227W, strain vid30, active compounds read low",0.992
same,normalized growth,"locus YGL240W, strain doc1, active compounds read low",0.992
same,normalized growth,"locus YGL253W, strain hxk2, active compounds read low",0.989
same,normalized growth,"locus YHR013C, strain ard1, active compounds read low",0.919
same,normalized growth,"locus YHR027C, strain rpn1, active compounds read low",0.966
same,normalized growth,"locus YHR142W, strain chs7, active compounds read low",0.942
same,normalized growth,"locus YJL092W, strain hpr5, active compounds read low",0.989
same,normalized growth,"locus YJL095W, strain BCK1 (second series), active compounds read low",0.993
same,normalized growth,"locus YJL115W, strain asf1, active compounds read low",0.987
same,normalized growth,"locus YJL129C, strain trk1, active compounds read low",0.997
same,normalized growth,"locus YJL154C, strain vps35, active compounds read low",0.997
same,normalized growth,"locus YJL164C, strain tpk1, active compounds read low",0.951
same,normalized growth,"locus YJL166W, strain qcr8, active compounds read low",0.961
same,normalized growth,"locus YJL187C, strain SWE1, active compounds read low",0.986
same,normalized growth,"locus YKL160W, strain elf1, active compounds read low",0.944
same,normalized growth,"locus YKR026C, strain gcn3, active compounds read low",0.985
same,normalized growth,"locus YKR091W, strain srl3, active compounds read low",0.989
same,normalized growth,"locus YLL001W, strain dnm1, active compounds read low",0.967
same,normalized growth,"locus YLL026W, active compounds read low",0.991
same,normalized growth,"locus YLL041C, strain sdh2, active compounds read low",0.999
same,normalized growth,"locus YLR027C, strain aat2, active compounds read low",0.954
same,normalized growth,"locus YLR221C, strain rsa3, active compounds read low",0.927
same,normalized growth,"locus YLR258W, strain gsy2, active compounds read low",0.967
same,normalized growth,"locus YLR262C, strain YPT6 (second series), active compounds read low",0.815 (active)
same,normalized growth,"locus YLR320W, strain mms22, active compounds read low",0.954
same,normalized growth,"locus YLR342W, strain FKS1, active compounds read low",0.946
same,normalized growth,"locus YLR357W, strain rsc2, active compounds read low",0.914
same,normalized growth,"locus YLR370C, strain arc18, active compounds read low",0.966
same,normalized growth,"locus YLR384C, strain iki3, active compounds read low",0.984
same,normalized growth,"locus YML120C, strain ndi1, active compounds read low",1
same,normalized growth,"locus YMR058W, strain fet3, active compounds read low",0.951
same,normalized growth,"locus YMR125W, strain sto1, active compounds read low",1.02
same,normalized growth,"locus YMR129W, active compounds read low",0.98
same,normalized growth,"locus YMR205C, strain PFK2, active compounds read low",0.995
same,normalized growth,"locus YMR231W, strain pep5, active compounds read low",0.997
same,normalized growth,"locus YNL071W, strain lat1, active compounds read low",0.946
same,normalized growth,"locus YNL209W, strain ssb2, active compounds read low",0.963
same,normalized growth,"locus YNL248C, strain rpa49, active compounds read low",0.954
same,normalized growth,"locus YNL322C, strain KRE1 (second series), active compounds read low",0.979
same,normalized growth,"locus YNR049C, strain mso1, active compounds read low",0.999
same,normalized growth,"locus YOR001W, strain rrp6, active compounds read low",0.958
same,normalized growth,"locus YOR070C, strain gyp1, active compounds read low",0.994
same,normalized growth,"locus YOR080W, strain dia2, active compounds read low",1
same,normalized growth,"locus YOR083W, strain WHI5, active compounds read low",0.895
same,normalized growth,"locus YOR106W, strain vam3, active compounds read low",0.884
same,normalized growth,"locus YOR265W, strain rbl2, active compounds read low",0.991
same,normalized growth,"locus YOR270C, strain vph1, active compounds read low",0.81
same,normalized growth,"locus YOR290C, strain snf2, active compounds read low",0.976
same,normalized growth,"locus YPL051W, strain arl3, active compounds read low",0.936
same,normalized growth,"locus YPL078C, strain atp4, active compounds read low",0.967
same,normalized growth,"locus YPL106C, strain sse1, active compounds read low",0.941
same,normalized growth,"locus YPL240C, strain hsp82, active compounds read low",0.978
